NALP1 yeast inh: inhibitors of NALP1 inflammasome in yeast; S. cerevisiae NALP1/ASC/caspase-1 growth, X-gal OD620, 72 h; AID 2071; actives 0.61% (n = 280,000); inhibition, % at 10 µM; in the data active = inhibition mostly above about 24%, no sharp cut-off; inactive = mostly below about 32%
TIM10 inh: inhibits growth of TIM10 yeast strain. S. cerevisiae TIM10 strain growth, BacTiter-Glo luminescence, 24 h. inhibition, % at 10 µM. actives 1.4% (n = 330,000). AID 463195;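 active = inhibition of 40% or more at the single tested concentration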;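 note: wild-type TIM10 isogenic control strain grown at permissive 25 °C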
V-ATPase pH: alters yeast V-ATPase proton transport; S. cerevisiae, pHLuorin cytosolic pH fluorescence; response, % at 10 µM; actives 0.37% (n = 350,000); AID 504577; in the data active = response mostly above about 7.3%, no sharp cut-off; inactive = mostly below about 5.4%; note: actives read high
tim10-1 inh: inhibits growth of tim10-1 mutant yeast; actives 2.2% (n = 330,000); S. cerevisiae tim10-1 ts strain growth, BacTiter-Glo, 24 h; AID 463190; inhibition, % at 20 µM;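 active = inhibition of at least 40%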;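 note: mutant grown at 25 °C; 0% = DMSO wells with yeast and 100% = wells holding no yeast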
NLRP3 yeast inh: NALP3 inhibition in yeast; Yeast reconstituted NLRP3/ASC/caspase-1, beta-gal luminescence, 24 h; inhibition, % at 10 µM; actives 0.39% (n = 330,000); AID 2825;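 active = inhibition of 50% or more; inactive = inhibition below 50%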;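 note: plate controls were induced DMSO wells for no effect and uninduced yeast grown without galactose for full effect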
tim23-1 inh: tim23-1 yeast growth inhibition; S. cerevisiae tim23-1 growth, BacTiter-Glo luminescence, 24 h; inhibition, % at 20 µM; actives 1.3% (n = 330,000); AID 463212;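 active = growth inhibition of the mutant yeast at or above 50%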;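 note: temperature-sensitive mutant grown at 25 °C; plate controls were DMSO-treated mutant yeast for no effect and medium wells lacking yeast for full effect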
tim10-1 conf: tim10-1 yeast growth inhibition, confirmed; shares compounds with tim10-1 inh; S. cerevisiae tim10-1 ts strain growth, BacTiter-Glo, 24 h; inhibition, % at 20 µM; actives 56% (n = 7,400); AID 463213;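 active = inhibition of yeast growth at or above a set limit in either of two repeat tests at 20 µM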;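 note: tim10-1 mutant grown at permissive 25 °C to find synthetic lethal compounds; 0% = DMSO yeast wells and 100% = medium wells without yeast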
TIM10 conf: TIM10 yeast growth inhibition, confirmed; S. cerevisiae tim10 strain growth, BacTiter-Glo luminescence, 24 h; actives 63% (n = 4,600); inhibition, % at 10 µM; shares compounds with TIM10 inh;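 active = inhibition of yeast growth at or above a set limit in either of two replicates at 10 µM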;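 note: this counterscreen used the strain with wild-type TIM10; 0% = yeast with DMSO and 100% = medium wells lacking yeast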
tim23-1 conf: confirmation of tim23-1 mutant yeast growth inhibitors; shares compounds with tim23-1 inh; S. cerevisiae tim23-1 growth, BacTiter-Glo luminescence, 24 h; inhibition, % at 20 µM; actives 83% (n = 4,400); AID 463218;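 active = inhibition above about 39% in either of two replicate wells at 20 µM, limit read from the data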;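 note: temperature-sensitive tim23-1 mutant grown at 25 °C; 0% = DMSO wells with yeast and 100% = medium wells without yeast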
* hit, by the source's call. Sampled rows, rich in hits. Any-hit rate of the full collection: about 4.2%.

Results for Cc1ccccc1N1CCN(S(=O)(=O)c2ccc3oc(=O)ccc3c2)CC1 ?
NALP1 yeast inh: -13; TIM10 inh: 42*; V-ATPase pH: -3; tim10-1 inh: 79*; NLRP3 yeast inh: 16; tim23-1 inh: 68*; tim10-1 conf: 65*; TIM10 conf: 54*; tim23-1 conf: 57*

What do the screens show for `Cc1ccc(S(=O)(=O)CCC(=O)OCC(=O)c2cc(C)ccc2C)cc1`?
TIM10 inh: -2; V-ATPase pH: 4; tim10-1 inh: -2; NLRP3 yeast inh: 6; tim23-1 inh: 3

Results for COc1cc(/C=C(\C#N)c2ccccn2)cc(OC)c1O ?
TIM10 inh: 23; V-ATPase pH: -3; tim10-1 inh: 6; NLRP3 yeast inh: 36; tim23-1 inh: 16

Results for O=C(c1ccc([N+](=O)[O-])cc1[N+](=O)[O-])n1cnc2ccccc21 ?
NALP1 yeast inh: -1; TIM10 inh: 59*; V-ATPase pH: 6; tim10-1 inh: 69*; NLRP3 yeast inh: 16; tim23-1 inh: 73*; tim10-1 conf: 76*; TIM10 conf: 52*; tim23-1 conf: 84*

Results for O=C(Cc1ccc(F)cc1)c1ccc(O)cc1O ?
NALP1 yeast inh: 6; TIM10 inh: 37; V-ATPase pH: 3; tim10-1 inh: 44*; NLRP3 yeast inh: 5; tim23-1 inh: 55*; tim10-1 conf: 35*; tim23-1 conf: 44*

Results for O=C(CN1CCN(c2ccccc2)CC1)NC(=O)NCc1ccccc1 ?
TIM10 inh: 0; V-ATPase pH: -2; tim10-1 inh: -1; NLRP3 yeast inh: 22; tim23-1 inh: 6

What do the screens show for `CCOC(=O)C1CCN(c2ncnc3cc(OC)c(OC)cc23)CC1`?
TIM10 inh: 17; V-ATPase pH: 0; tim10-1 inh: 5; NLRP3 yeast inh: 13; tim23-1 inh: 6

How did COc1ccc(NC(=O)/C(Cl)=C(/Cl)S(=O)Cc2ccc(Cl)cc2)cn1 (configuration not stated) do in these assays?
NALP1 yeast inh: -2; TIM10 inh: 67*; V-ATPase pH: 1; tim10-1 inh: 50*; NLRP3 yeast inh: 12; tim23-1 inh: 73*; tim10-1 conf: 46*; TIM10 conf: 90*; tim23-1 conf: 68*

What do the screens show for `N#C/C(=C\c1cccnc1)C(=O)Nc1cccc(Cl)c1`?
NALP1 yeast inh: -4; TIM10 inh: 50*; V-ATPase pH: 4; tim10-1 inh: 48*; NLRP3 yeast inh: 10; tim23-1 inh: 85*; tim10-1 conf: 34*; TIM10 conf: 24; tim23-1 conf: 78*

How did CCNC(=S)NNC(=O)c1cc(-c2ccc(OC)cc2)nc2ccccc12 do in these assays?
NALP1 yeast inh: 26; TIM10 inh: 54*; V-ATPase pH: -2; tim10-1 inh: 82*; NLRP3 yeast inh: 6; tim23-1 inh: 86*; tim10-1 conf: 74*; TIM10 conf: -30; tim23-1 conf: 78*

Results for Cc1nnnn1/C(=C\c1ccccc1)C(=O)OCC(=O)NC1CCCCC1 ?
TIM10 inh: 41*; V-ATPase pH: 0; tim10-1 inh: 47*; NLRP3 yeast inh: 25; tim23-1 inh: 54*; tim10-1 conf: 35*; TIM10 conf: 50*; tim23-1 conf: 47*

How did O=C(NCc1cccnc1)c1cccc(S(=O)(=O)N2CCCC2)c1 do in these assays?
NALP1 yeast inh: 2; TIM10 inh: -5; V-ATPase pH: 1; tim10-1 inh: 5; NLRP3 yeast inh: 13; tim23-1 inh: 13

What do the screens show for `CCc1c(O)cc2n(c1=O)-c1ccc(Cl)cc1C2(C)C`?
NALP1 yeast inh: 6; TIM10 inh: 42*; V-ATPase pH: 2; tim10-1 inh: 44*; NLRP3 yeast inh: 6; tim23-1 inh: 52*; tim10-1 conf: 34*; TIM10 conf: -17; tim23-1 conf: 49*

Results for CC(=O)Nc1ccc(NC(=O)c2sc3nc4n(c(=O)c3c2C)CCCCC4)cc1 ?
NALP1 yeast inh: 1; TIM10 inh: 10; V-ATPase pH: 2; tim10-1 inh: 14; NLRP3 yeast inh: 14; tim23-1 inh: 15

How did CN(CCc1ccccc1)C(=O)c1cccc(NC(=O)Cc2cccc(NC(=O)C3CCCN(C(=O)C4CC4)C3)c2)c1 (configuration not stated) do in these assays?
V-ATPase pH: 4

Results for COc1cc(/C=N/NC(=S)NC2CC3CCC2C3)ccc1O (configuration not stated) ?
NALP1 yeast inh: -12; TIM10 inh: 49*; V-ATPase pH: 0; tim10-1 inh: 42*; NLRP3 yeast inh: -12; tim23-1 inh: 68*; tim10-1 conf: 24; TIM10 conf: 43*; tim23-1 conf: 52*

What do the screens show for `COc1ccccc1N(CC(=O)NCCSCc1cccc(Cl)c1)S(C)(=O)=O`?
NALP1 yeast inh: 25; TIM10 inh: 10; V-ATPase pH: -2; tim10-1 inh: 26; NLRP3 yeast inh: 1; tim23-1 inh: 11

What do the screens show for `O=c1c2cc(Cl)ccc2nc(-c2ccccc2)n1O`?
NALP1 yeast inh: -27; TIM10 inh: 15; V-ATPase pH: -1; tim10-1 inh: 48*; NLRP3 yeast inh: 40; tim23-1 inh: 59*; tim10-1 conf: 6; tim23-1 conf: 64*

How did Fc1ccc(CSc2ncnc3c2oc2ccccc23)cc1 do in these assays?
NALP1 yeast inh: 31; V-ATPase pH: 0

How did CC(=O)Nn1cnc2c(c1=O)C1(CCCC1)Cc1ccccc1-2 do in these assays?
TIM10 inh: 37; V-ATPase pH: -4; tim10-1 inh: 14; NLRP3 yeast inh: 6; tim23-1 inh: 20

Results for CCC(CC)c1nnc(NC(=O)C2COc3ccccc3O2)s1 (configuration not stated) ?
NALP1 yeast inh: -2; TIM10 inh: 37; V-ATPase pH: -2; tim10-1 inh: 47*; NLRP3 yeast inh: 13; tim23-1 inh: 50*; tim10-1 conf: 46*; tim23-1 conf: 53*

Results for O=C(c1ccccc1NS(=O)(=O)c1cccc(C(F)(F)F)c1)N1CCc2ccccc21 ?
NALP1 yeast inh: 11; TIM10 inh: 12; V-ATPase pH: -3; tim10-1 inh: 7; NLRP3 yeast inh: 12; tim23-1 inh: 8
